Experimental data published in PubChem BioAssay AID1030 (National Center for Advancing Translational Sciences (NCATS), 2008).
“And” between values parts separate entries of the source, which are not always exact repeats. Identical values can stand only once. The whole screen tested about 220,000 compounds, of which about 16,000 (7.3%) were called active. Not shown: some 25% with an inconclusive outcome. Calls come from the whole dose curve; as a rule, active = well fitted inhibition curve with a large enough effect (not every such curve was filed as active); inconclusive = small, poorly fitted or top-dose-only effect, or another doubt; inactive = no such curve, though single readings can be large or run the other way. Many of the other results were omitted from the sample, so actives are more common in it than they were. More than one record can exist for a structure, and the calls need not agree.

These compounds were tested against Aldehyde dehydrogenase 1A1 (Homo sapiens) (UniProt P00352) (assay: qHTS Assay for Inhibitors of Aldehyde Dehydrogenase 1 (ALDH1A1)). Conditions: Purified ALDH1A1, NADH fluorescence, propionaldehyde substrate; series mostly up to 75.3 µM.
Chain of Aldehyde dehydrogenase 1A1 (Homo sapiens) (P00352 whole entry, looked up): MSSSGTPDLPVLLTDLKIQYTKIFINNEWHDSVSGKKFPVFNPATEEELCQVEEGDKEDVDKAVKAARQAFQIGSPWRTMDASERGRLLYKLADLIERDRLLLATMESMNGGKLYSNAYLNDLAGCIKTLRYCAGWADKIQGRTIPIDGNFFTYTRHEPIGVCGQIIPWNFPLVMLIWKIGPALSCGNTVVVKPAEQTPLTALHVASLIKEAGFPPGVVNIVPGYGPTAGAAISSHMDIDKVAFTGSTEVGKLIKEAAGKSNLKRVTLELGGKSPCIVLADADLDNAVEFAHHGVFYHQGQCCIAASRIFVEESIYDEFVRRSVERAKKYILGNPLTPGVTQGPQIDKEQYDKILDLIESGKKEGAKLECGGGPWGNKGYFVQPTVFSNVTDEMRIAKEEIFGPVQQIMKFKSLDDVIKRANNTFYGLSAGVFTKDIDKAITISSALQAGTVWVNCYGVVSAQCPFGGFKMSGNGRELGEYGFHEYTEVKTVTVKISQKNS
Potency is the fitted concentration of half-maximal effect.
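Throughout, for activity, negative = inhibition: plate controls were no enzyme wells and a reference inhibitor.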

Potency, inactive and 22.4 µM (active):
C[C@@H](C(=O)Nc1ccc2ccccc2c1)[C@@H]1C[C@@]1(C)[C@@H](NC(=O)c1cccnc1)c1ccccc1

Potency, active:
O=C(CC1SC(=Nc2ccccc2)N(Cc2ccccn2)C1=O)Nc1cccc(Cl)c1 (stereo unspecified) 20 µM
Cc1c(S(=O)(=O)O)ccc(N=Nc2c(O)c(C(=O)O)cc3ccccc23)c1Cl 3.55 µM
Cn1c(=O)c2c(nc(OCc3cccnc3)n2Cc2ccccc2)n(C)c1=O 10 µM
O=C(CN(Cc1ccccc1)C(=O)c1ccc2c(c1)OCCO2)NCc1ccc2c(c1)OCO2 0.631 µM
CCCCNC(=O)CSc1nc2ccc(NC(=O)CSc3nnc(COc4ccccc4C)n3C)cc2s1 3.55 µM
Cc1ccc(CCNC(=O)C2CCN(S(=O)(=O)N3CCCC3)CC2)cc1 12.6 µM
CCOC(=O)c1ccc(N2C(=O)CC(N(C)Cc3ccccc3)C2=O)cc1 (stereo unspecified) 11.2 µM
O=[N+]([O-])c1ccc(NCCCO)c(C(F)(F)F)c1 15.8 µM
C=CCN1C(=O)C(O)(CC(=O)c2ccccn2)c2ccccc21 (stereo unspecified) 0.355 µM
COc1ccc(S(=O)(=O)Nc2ccc(O)c(Sc3nc4ccccc4s3)c2)cc1 17.8 µM
O=[N+]([O-])c1cc([N+](=O)[O-])c2cccnc2c1O 25.1 µM
C/C(=N/NC(=O)CSc1ccccn1)c1ccc([N+](=O)[O-])cc1 20 µM
O=C1CC(Sc2ncn[nH]2)C(=O)N1c1ccccc1 (stereo unspecified) 1.12 µM
Cc1ccnc(-n2sc3ccccc3c2=O)n1 1.26 µM
Cc1ccc(/C=C(\C#N)C(=O)Nc2cccc3ncccc23)o1 8.91 µM
CCOC(=O)C1=C(CN2CCc3ccccc32)NC(=O)NC1c1ccc(Cl)cc1 (stereo unspecified) 25.1 µM
COc1ccc(N2C(=O)CC(Nc3ccc(F)cc3)C2=O)c([N+](=O)[O-])c1 (stereo unspecified) 17.8 µM
O=C(Nc1ncc2c(n1)CC(c1ccco1)CC2=O)c1ccc(Cl)cc1 (stereo unspecified) 10 µM
Cc1ccc(S(=O)(=O)NCCSc2ccccc2)cc1[N+](=O)[O-] 7.08 µM

Potency, inactive:
CCOC(=O)C1(CCOC)CCN(Cc2ccc(C(=O)OC)cc2)CC1
O=S(=O)(NCCSc1ccccn1)c1ccc(Cl)cc1
O=C(CCCc1ccccc1)NCc1ccccc1
Cc1ccc(NC(=O)CNCc2ccccn2)cc1S(=O)(=O)N(C)C
CN(Cc1ccccc1)C(=O)CCc1ccccc1
O=C(NNC(=S)NCc1ccco1)C(c1ccccc1)c1ccccc1
Cc1cccc(C)c1NC(=O)Nc1ccccc1-n1ccnc1
O=C(Cc1c(F)cccc1Cl)Nc1ccc(-n2cnnn2)cc1
Cc1ccc(-c2nc(C)sc2CC(=O)OCC(=O)Nc2c(F)cccc2F)cc1
Cc1ccc(Cl)cc1NC(=O)COC(=O)C1CCCCC1
CC(C)=CCN1CCC2(CCc3ccccc32)CC1
CCCC1(C(=O)OC)NC(c2ccco2)C2C(=O)N(C)C(=O)C21 (stereo unspecified)
Cc1cc(CNC(=O)c2cccc([N+](=O)[O-])c2)c2ccccc2n1
OCCC1CN(Cc2ccc3nsnc3c2)CCN1C1CCCCC1 (stereo unspecified)
Cc1ccc(C2=NN(C(=O)COc3ncnc4ccccc34)C(c3ccco3)C2)cc1 (stereo unspecified)
Cn1nc(C(F)(F)F)cc1-c1ccc(/C=C(\C#N)C(=O)c2cccc(C(F)(F)F)c2)s1
C=CC1(C)CC(=O)C2(O)C(C)(O1)C(OC(C)=O)C(O)C1C(C)(C)CCC(O)C12C (stereo unspecified)
O=C(c1ccc(CN2CCOCC2)cc1)N1CCN(c2ccccc2F)CC1
O=C(NCc1ccccc1)C1=C[C@H](C2CC2)C[C@H](OCc2ccc(CO)cc2)O1
CCc1ccccc1N1C(=O)C2C3CC(=O)C(c4ccccc43)C2C1=O (stereo unspecified)
NC(=O)C1CCN(C2OC(=O)c3ccccc32)CC1 (stereo unspecified)
O=C(NCc1ccc2c(c1)OCO2)C1CCCN(S(=O)(=O)c2cccs2)C1 (stereo unspecified)
COc1ccc(C2CC(c3cccs3)=NN2C(=O)CSc2nncs2)cc1OC (stereo unspecified)
CC(C)=CCN1CCN(Cc2ccc(Oc3ncccn3)cc2)CC1CCO (stereo unspecified)
CNC(=O)CSc1nnnn1-c1ccc(C)cc1C
COc1ccc(OCC(=O)N2CCOCC2)cc1
CCc1cccc(OC2OC(CO)C(O)C(O)C2NC(C)=O)c1 (stereo unspecified)
CCOC(=O)N1CCN(C(=O)CSc2ccc(Cl)cc2)CC1
O=C(NC(=O)c1cc(OCC(F)(F)F)ccc1OCC(F)(F)F)Nc1ccccc1
COc1ccccc1CNC(=O)C1Cc2ccccc2C(=O)O1 (stereo unspecified)
O=C(CN1CCOCC1)Nc1ccccc1
CCOc1c(CNCc2ccc(C(=O)O)cc2)cccc1OC
Cc1ccccc1C1CC(c2cccs2)=NN1S(C)(=O)=O (stereo unspecified)
CCOC(=O)c1[nH]c2c(c1-c1ccccc1)C(=O)CC(c1ccc(Cl)cc1)C2 (stereo unspecified)
Cc1noc(C)c1S(=O)(=O)N(C)Cc1ccccc1
O=C(O)c1ccn(COc2ccc(Br)cc2)n1
CCCS(=O)(=O)N1CCC(CCOc2ccccc2)(C(=O)OCC)CC1
COC(=O)Cc1ccc(Oc2ncc(C(F)(F)F)cc2Cl)cc1
CCOC(=O)/C(=N\Nc1ccccc1[N+](=O)[O-])c1csc(Nc2ccccc2)n1
COc1ccccc1NC(=S)N1CCC(NC(=O)C23CC4CC(CC(C4)C2)C3)CC1
CCOc1ccc(Br)cc1S(=O)(=O)Nc1ccc(C(=O)OC(C)C(=O)N(C)c2ccccc2)cc1 (stereo unspecified)
O=C(N/N=C/c1ccc2c(c1)OCO2)C(=O)N1CCCC1
COc1ccc(C(CC(=O)Nc2ccc(C)cc2)NC(=O)C(F)(F)F)cc1 (stereo unspecified)
CC(Nc1oc(-c2ccccc2)nc1-c1ccccc1)c1ccccc1 (stereo unspecified)
O=C(CC(O)(C(F)(F)F)C(F)(F)F)Nc1ccc(Cl)c(Cl)c1
O=c1c2ccccc2oc2nc(C3CCCCC3)n(Cc3ccco3)c(=O)c12
Cc1ccc(/C=N/NC(=O)Cn2nc(C)c(Br)c2C)o1
Cc1cccc(C)c1NC(=O)c1ccc(CN2CCc3ccccc3C2)cc1
O=C(CN1CCN(C/C=C/c2ccccc2)CC1)Nc1ccc(F)cc1F
N/C(=N\OC(=O)c1ccc2c(c1)OCO2)c1ccc(Br)cc1
CC(=O)c1c(C)[nH]c(C(=O)NCc2ccc(C)cc2)c1C
Cc1onc(-c2c(Cl)cccc2Cl)c1C(=O)c1c[nH]c(C(=O)NC2CC2)c1
Cn1c(SCC(=O)Nc2ccc(Br)cc2F)nnc1-c1ccco1
O=C(COC(=O)c1cnccn1)Nc1cccc2ccccc12
COc1ccc(CCn2c(NCCCN3CCOCC3)nc3c2c(=O)[nH]c(=O)n3C)cc1
Cc1ccc(OCCCC(=O)N2CCOCC2)c(C)c1
COc1ccccc1NC(=O)c1c(Br)cnn1C
COc1ccccc1NC(=O)CCSc1nnc(-c2ccc(O)cc2)o1
COC(=O)C1C(=O)NCC1c1ccc(OC)cc1 (stereo unspecified)
CNC(=O)CN1C(=O)c2ccccc2S1(=O)=O
O=C(N/N=C/c1c(Cl)[nH]c2ccccc12)c1sc2ccccc2c1Cl
CCN(CC)N=Nc1cccc(NC(C)=O)c1
COc1ccc(/C=N/n2c(C)cc(C)cc2=O)cc1
N#Cc1c2c(c(-c3ccccc3)[nH]c1=O)CCCC2
CCn1c(CNS(=O)(=O)c2ccc(Cl)cc2)n[nH]c1=S
CC1CCN(S(=O)(=O)c2ccc3ncn(CC(=O)N(C)C4CCCCC4)c(=O)c3c2)CC1
Cc1c(C(=O)N/N=C/c2ccccc2)[nH]c2c([N+](=O)[O-])cccc12
COc1ccc(-n2c(C)cc(C(=O)CN3C(=O)NC4(CCc5ccccc54)C3=O)c2C)cc1 (stereo unspecified)
COc1cc(OC)c(C(=O)OCC(=O)N2CC(=O)Nc3ccccc32)cc1OC
COc1ccc2occ(C(=O)c3ccc(N=C(C)N(C)C)cc3)c2c1
Cc1cccc(S(=O)(=O)CC(=O)Nc2nc(-c3ccccc3)cs2)c1
O=C(c1ccccn1)c1ncc(C(F)(F)F)cc1Cl
Cc1nn2cc(-c3ccc(Cl)cc3)cnc2c1Br
CC1Cc2ccccc2N1C(=O)CSc1nc2ccccc2o1 (stereo unspecified)
COc1ccccc1NC(=O)C[n+]1ccccc1
CCN(CC)C(=O)N(CC)Cc1ccccc1
Cc1ccc(C(=O)OC(C)CN2CCOCC2)cc1 (stereo unspecified)
COC(=O)C1=C(C)N(c2ccc(Br)cc2)C(=O)/C1=C\c1ccco1
COC(=O)NNC1=CC(=O)CC(C)(C)C1
CC1=NNC(=O)C1CCC(=O)N/N=C\c1cccc(Cl)c1 (stereo unspecified)
CCC1(CC)NC(=O)N(CC(=O)OCC(=O)NC(=O)c2ccccc2)C1=O
Cc1ccc(NC(=S)N(Cc2ccco2)C(C)c2cccs2)cc1 (stereo unspecified)
CCCCCCCC1(C)NC(=O)N(CC(=O)Nc2cc(C)on2)C1=O (stereo unspecified)
CC(C)CNC(=O)/C=C/C(=O)O
CCCn1c(SCC(=O)Nc2ccc(C)c(S(=O)(=O)N3CCOCC3)c2)n[nH]c1=O

activity, negative = inhibition, inactive:
O=C1C[C@@H](O)[C@@H](O)[C@H]2[C@@H]3C(=O)N(Cc4ccc5c(c4)OCO5)C(=O)[C@@H]3CC[C@H]12 -12% [at 13.5 µM] and -15.2% [at 13.5 µM]
